# In PubChem BioAssay (NCI):
# The panel holds about 79,000 compounds, 15% with a hit somewhere; the sample as a whole holds those more often. Values without a mark were called inactive. Active and inactive are the calls of the source. Rule as the data show it: active = growth inhibition above about 70%; inactive = the rest.
# Experiment: NCI Yeast Anticancer Drug Screen. Data for the mlh1 strain (AID 171);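 also: 0% = growth of vehicle-treated control cultures of the same strain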
# Details: S. cerevisiae mlh1 strain growth inhibition, active compounds read high
# Description: Growth inhibition of yeast strains with defined genetic alterations is measured as a screen for potential anti-cancer activity. Selected strains with alterations in DNA damage repair or cell cycle control were exposed to compounds and growth inhibition was measured relative to vehicle treated controls. The strain used in this assay is mlh1
SMILES,growth inhibition (at 1.2 µM) [%],growth inhibition (at 3.7 µM) [%],growth inhibition (at 11.0 µM),growth inhibition (at 33.0 µM),growth inhibition (at 100.0 µM)
O=C1NC(=S)NC(=O)C1=Cc1ccc([N+](=O)[O-])o1,15,33,21%,41%,81% (active)
COc1cc(O)c2c(O)c3c(c4c2c1[C@]1(C4)C(C)=CCCC1(C)C)[C@H](O)[C@@]1(O)CC(=O)C(C(N)=O)=C(O)[C@@]1(O)C3=O,-21,67,97% (active),97% (active),95% (active)
C[N+](C)(C)CC1CCCC(C[N+](C)(C)C)C1=O (stereo not given),0,3,7%,26%,99% (active)
O=C(Nc1cc(Cl)ccc1Cl)C(Cl)(Cl)Cl,1,4,5%,12%,20%
O=C1c2ccccc2C(=O)C(Cl)C1Cl (stereo not given),1,4,93% (active),99% (active),99% (active)
COC(=O)C1=C(C(=O)OC)SC2(S1)C(C(=O)OC)=C(C(=O)OC)Sc1c2ssc1=O,44,51,88% (active),99% (active),92% (active)
COc1ccc(/C=C(/C)[N+](=O)[O-])cc1,-12,-16,-2%,97% (active),99% (active)
O=C(c1ccccc1)C1C(c2ccccc2[N+](=O)[O-])N1C1CCCCC1 (stereo not given),4,8,19%,45%,90% (active)
